Assay results as given in PubChem BioAssay (EPA / NIEHS).
Where “and” joins values, the source holds several entries; their conditions need not be identical. Identical values can stand only once. Results filed as inconclusive are left out. The source holds several records for some structures; these can differ, active in one and inactive in another. Calls of active or inactive are those of the source. How the source made its calls: active means hit-call score of the fitted dose curve at least 0.9, where 1 is the maximum; inconclusive means response in the unintended direction; inactive means score below 0.9.

How the values were obtained:
[1] = target: human Opioid Receptor Mu (Opiate Mu), OPRM1 (gene 4988) (UniProt P35372); assay: NVS_GPCR_hOpiate_mu: NovaScreen (NVS) G Protein-Coupled Receptor Assay for human Opioid Receptor Mu (Opiate Mu) (AID 2283290);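 further: hits lower bound tracer signal versus DMSO meaning displacement of the ligand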
Chain of human Opioid Receptor Mu (Opiate Mu), OPRM1 (gene 4988) (P35372 whole entry, looked up): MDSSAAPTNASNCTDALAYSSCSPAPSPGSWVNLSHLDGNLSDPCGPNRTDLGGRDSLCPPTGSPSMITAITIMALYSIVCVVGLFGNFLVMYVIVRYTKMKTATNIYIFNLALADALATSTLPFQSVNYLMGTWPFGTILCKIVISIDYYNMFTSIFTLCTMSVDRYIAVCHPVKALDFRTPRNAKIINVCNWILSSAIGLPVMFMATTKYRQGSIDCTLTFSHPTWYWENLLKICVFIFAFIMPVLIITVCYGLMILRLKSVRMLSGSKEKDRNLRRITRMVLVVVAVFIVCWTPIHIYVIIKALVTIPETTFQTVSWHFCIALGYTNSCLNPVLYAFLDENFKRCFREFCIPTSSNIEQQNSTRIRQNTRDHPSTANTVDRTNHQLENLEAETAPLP
Procedure: NVS_GPCR_hOpiate_mu is a biochemical, single-readout assay that uses extracted gene-proteins from CHO in a cell-free assay. Measurements were taken 2.5 hours after chemical dosing in a 96-well plate.NVS_GPCR_hOpiate_mu is one of one assay component(s) measured or calculated from the NVS_GPCR_hOpiate_mu assay. It is designed to make measurements of radioligand binding, a form of binding reporter, as detected with scintillation counting signals by Filter-based radiodetection technology.Data from the assay component NVS_GPCR_hOpiate_mu was analyzed into 1 assay endpoint. This assay endpoint, NVS_GPCR_hOpiate_mu, was analyzed in the positive analysis fitting direction relative to DMSO as the negative control and baseline of activity. Using a type of binding reporter, loss-of-signal activity can be used to understand changes in the binding as they relate to the gene OPRM1. Furthermore, this assay endpoint can be referred to as a primary readout, because the performed assay has only produced 1 assay endpoint. To generalize the intended target to other relatable targets, this assay endpoint is annotated to the gpcr intended target family, where the subfamily is rhodopsin-like receptor.
Binding assays used specific radioligands (tritiated, iodinated) with non-radioactive competitive displacement ligands in agonist or antagonist protocols (as indicated) and various reference compounds and inhibitors to titrate specific binding to receptors and transporters. Most enzyme assays (CYPs, kinases, phosphatases, proteases, HDACs) used recombinant protein and specific substrates (fluorescence mostly, some colorimetric and radioactive) and inhibitors, followed by a biochemical separation of substrate and product. All assays for the biochemical HTS were initially run in duplicate at a single concentration (10 uM for CYP450 assays and 25 uM for all others). […] Each assay was run with positive and negative controls, and concurrent controls on every plate. The follow-up (secondary) screen tested active chemical-pairs in concentration series, as well as a few additional assays not tested in the primary screen, some selected negative inactives, and several cases re-run in the concentration series for confirmatory purposes.

[2] = target: mouse Cholecystokinin, CCK2 Receptor (CCKB), Cckbr (gene 12426) (UniProt P56481); assay: NVS_GPCR_mCKKBCentral: NovaScreen (NVS) G Protein-Coupled Receptor Assay for mouse Cholecystokinin, CCK2 Receptor (CCKB) (AID 2283293)
Chain of mouse Cholecystokinin, CCK2 Receptor (CCKB), Cckbr (gene 12426) (P56481 whole entry, looked up): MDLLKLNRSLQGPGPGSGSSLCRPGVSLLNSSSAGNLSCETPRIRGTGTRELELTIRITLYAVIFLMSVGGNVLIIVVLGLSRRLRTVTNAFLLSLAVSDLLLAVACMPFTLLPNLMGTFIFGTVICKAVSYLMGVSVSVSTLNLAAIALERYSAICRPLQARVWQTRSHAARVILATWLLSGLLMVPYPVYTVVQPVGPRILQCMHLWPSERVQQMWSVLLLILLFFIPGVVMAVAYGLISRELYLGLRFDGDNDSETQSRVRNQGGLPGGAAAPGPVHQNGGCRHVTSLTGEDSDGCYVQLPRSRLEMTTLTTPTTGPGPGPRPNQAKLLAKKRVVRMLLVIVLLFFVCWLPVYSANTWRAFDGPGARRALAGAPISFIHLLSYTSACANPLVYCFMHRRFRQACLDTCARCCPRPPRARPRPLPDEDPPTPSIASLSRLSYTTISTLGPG
Method in brief: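 Radioligand displacement binding on mouse forebrain membranes, 2 h exposure, filter-based scintillation counting. Primary screen in duplicate at 25 uM; actives (e.g. ≥30% inhibition) retested in concentration-response up to 50 uM; loss of binding signal relative to DMSO.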

[3] = target: rat Serotonin, 5-Hydroxytryptamine Receptor (5HT), Non-Selective Binding, Htr1a (gene 24473) (UniProt P19327); assay: NVS_GPCR_r5HT_NonSelective: NovaScreen (NVS) G Protein-Coupled Receptor Assay for rat Serotonin, 5-Hydroxytryptamine Receptor (5HT), Non-Selective Binding (AID 2283295)
Chain of rat Serotonin, 5-Hydroxytryptamine Receptor (5HT), Non-Selective Binding, Htr1a (gene 24473) (P19327 whole entry, looked up): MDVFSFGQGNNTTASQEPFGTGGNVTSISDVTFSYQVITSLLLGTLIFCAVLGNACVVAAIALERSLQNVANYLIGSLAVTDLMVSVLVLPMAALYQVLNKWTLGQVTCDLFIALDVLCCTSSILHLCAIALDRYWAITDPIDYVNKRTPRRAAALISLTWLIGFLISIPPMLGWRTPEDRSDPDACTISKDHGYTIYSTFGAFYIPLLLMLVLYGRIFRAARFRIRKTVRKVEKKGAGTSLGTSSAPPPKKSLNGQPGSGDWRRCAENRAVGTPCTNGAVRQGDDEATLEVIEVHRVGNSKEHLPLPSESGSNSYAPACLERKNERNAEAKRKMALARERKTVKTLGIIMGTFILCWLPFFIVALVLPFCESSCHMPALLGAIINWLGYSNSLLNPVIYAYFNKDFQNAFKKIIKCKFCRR
Method in brief: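 Radioligand displacement on rat cortical membranes, 1 h incubation, filter-based scintillation counting. Primary duplicates at 25 uM, actives retested in concentration series; loss of signal fitted against DMSO as baseline.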

[4] = target: guinea pig Serotonin, 5-Hydroxytryptamine Receptor 4 (5HT4), HTR4 (gene 100135548) (UniProt O70528); assay: NVS_GPCR_g5HT4: NovaScreen (NVS) G Protein-Coupled Receptor Assay for guinea pig Serotonin, 5-Hydroxytryptamine Receptor 4 (5HT4) (AID 2283294)
Chain of guinea pig Serotonin, 5-Hydroxytryptamine Receptor 4 (5HT4), HTR4 (gene 100135548) (O70528 whole entry, looked up): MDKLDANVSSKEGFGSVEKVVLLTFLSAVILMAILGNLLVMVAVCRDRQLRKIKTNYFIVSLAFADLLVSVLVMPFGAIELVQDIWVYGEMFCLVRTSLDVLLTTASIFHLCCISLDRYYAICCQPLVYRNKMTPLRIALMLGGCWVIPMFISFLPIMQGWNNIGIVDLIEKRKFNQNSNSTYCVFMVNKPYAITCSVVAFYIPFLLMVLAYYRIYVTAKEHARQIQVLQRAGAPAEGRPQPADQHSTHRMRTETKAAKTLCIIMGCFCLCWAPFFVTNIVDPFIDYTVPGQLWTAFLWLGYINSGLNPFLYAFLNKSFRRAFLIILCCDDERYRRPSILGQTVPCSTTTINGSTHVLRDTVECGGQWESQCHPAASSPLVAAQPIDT
Method in brief: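 Guinea pig striatal membranes; radioligand competitive displacement, filtration and scintillation counting after 1 h. Primary screen in duplicate at 25 uM; actives then tested in concentration series; loss of binding signal fitted relative to DMSO.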

[5] = target: rat Adrenergic, Alpha 1A Receptor (Adra1A), Adra1a (gene 29412) (UniProt P43140); assay: NVS_GPCR_rAdra1A: NovaScreen (NVS) G Protein-Coupled Receptor Assay for rat Adrenergic, Alpha 1A Receptor (Adra1A) (AID 2283296)
Chain of rat Adrenergic, Alpha 1A Receptor (Adra1A), Adra1a (gene 29412) (P43140 whole entry, looked up): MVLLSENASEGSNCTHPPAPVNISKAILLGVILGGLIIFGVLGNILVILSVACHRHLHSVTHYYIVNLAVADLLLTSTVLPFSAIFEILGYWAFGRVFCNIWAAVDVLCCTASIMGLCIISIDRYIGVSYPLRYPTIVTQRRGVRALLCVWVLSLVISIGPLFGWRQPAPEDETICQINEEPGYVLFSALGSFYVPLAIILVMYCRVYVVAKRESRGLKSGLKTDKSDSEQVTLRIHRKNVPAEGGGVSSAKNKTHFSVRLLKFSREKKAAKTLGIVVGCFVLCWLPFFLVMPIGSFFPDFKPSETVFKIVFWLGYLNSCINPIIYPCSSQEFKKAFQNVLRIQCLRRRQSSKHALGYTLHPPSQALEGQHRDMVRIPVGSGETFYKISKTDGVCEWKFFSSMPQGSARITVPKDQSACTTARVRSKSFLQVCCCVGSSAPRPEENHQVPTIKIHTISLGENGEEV
Procedure: NVS_GPCR_rAdra1A is a biochemical, single-readout assay that uses extracted gene-proteins from Rat cortical membranes (pretreated with chlorethyl clonidine-CEC) in a tissue-based cell-free assay. Measurements were taken 1 hour after chemical dosing in a 48-well plate.NVS_GPCR_rAdra1A is one of one assay component(s) measured or calculated from the NVS_GPCR_rAdra1A assay. It is designed to make measurements of radioligand binding, a form of binding reporter, as detected with scintillation counting signals by Filter-based radiodetection technology.Data from the assay component NVS_GPCR_rAdra1A was analyzed into 1 assay endpoint. This assay endpoint, NVS_GPCR_rAdra1A, was analyzed in the positive analysis fitting direction relative to DMSO as the negative control and baseline of activity. Using a type of binding reporter, loss-of-signal activity can be used to understand changes in the binding as they relate to the gene Adra1a. Furthermore, this assay endpoint can be referred to as a primary readout, because the performed assay has only produced 1 assay endpoint. To generalize the intended target to other relatable targets, this assay endpoint is annotated to the gpcr intended target family, where the subfamily is rhodopsin-like receptor. […]

[6] = test system: guinea pig Atrionatriuretic Peptide Receptor A (ANPA), gene 100135578; assay: NVS_GPCR_gANPA: NovaScreen (NVS) G Protein-Coupled Receptor Assay for guinea pig Atrionatriuretic Peptide Receptor A (ANPA) (AID 2283291)
Method in brief: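 Radioligand binding to guinea pig cerebellar membranes was measured after 1 h by filter-based scintillation counting. Chemicals were tested in duplicate at 25 uM, with hits run in concentration-response to a maximum of 50 uM. Binding loss was fitted against DMSO.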

[7] = test system: rat Adrenergic, Alpha 1B Receptor (Adra1B), gene 24173; assay: NVS_GPCR_rAdra1B: NovaScreen (NVS) G Protein-Coupled Receptor Assay for rat Adrenergic, Alpha 1B Receptor (Adra1B) (AID 2283297)
Method in brief: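 Rat liver membranes, radioligand displacement with filter-based scintillation detection, 1 h incubation. Primary screen in duplicate at 25 uM; actives retested in concentration series; activity relative to DMSO.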

[8] = target: guinea pig Bradykinin Receptor B2 (BK2), BDKRB2 (gene 100135486) (UniProt O70526); assay: NVS_GPCR_gBK2: NovaScreen (NVS) G Protein-Coupled Receptor Assay for guinea pig Bradykinin Receptor B2 (BK2) (AID 2283292)
Chain of guinea pig Bradykinin Receptor B2 (BK2), BDKRB2 (gene 100135486) (O70526 whole entry, looked up): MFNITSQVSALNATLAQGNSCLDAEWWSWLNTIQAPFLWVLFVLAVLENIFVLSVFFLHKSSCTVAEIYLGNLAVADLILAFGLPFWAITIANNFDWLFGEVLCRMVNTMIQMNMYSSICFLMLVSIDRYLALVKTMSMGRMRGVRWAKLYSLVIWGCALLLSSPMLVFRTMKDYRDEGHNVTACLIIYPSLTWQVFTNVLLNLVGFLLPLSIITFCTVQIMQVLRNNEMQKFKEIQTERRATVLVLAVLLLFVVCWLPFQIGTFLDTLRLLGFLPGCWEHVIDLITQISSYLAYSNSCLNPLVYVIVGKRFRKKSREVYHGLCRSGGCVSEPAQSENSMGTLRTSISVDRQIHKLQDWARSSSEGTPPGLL
Method in brief: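 Radioligand displacement on guinea pig ileum membranes for 1 h, read by filter-based scintillation counting; loss of signal relative to DMSO. Compounds were screened in duplicate at 25 uM, and those passing the threshold were retested in concentration-response up to 50 uM.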

[9] = target: rat Adrenergic Receptor, Beta (Adrb), Non-selective Binding, Adrb1 (gene 24925) (UniProt P18090); assay: NVS_GPCR_rAdrb_NonSelective: NovaScreen (NVS) G Protein-Coupled Receptor Assay for rat Adrenergic Receptor, Beta (Adrb), Non-selective Binding (AID 2283298)
Chain of rat Adrenergic Receptor, Beta (Adrb), Non-selective Binding, Adrb1 (gene 24925) (P18090 whole entry, looked up): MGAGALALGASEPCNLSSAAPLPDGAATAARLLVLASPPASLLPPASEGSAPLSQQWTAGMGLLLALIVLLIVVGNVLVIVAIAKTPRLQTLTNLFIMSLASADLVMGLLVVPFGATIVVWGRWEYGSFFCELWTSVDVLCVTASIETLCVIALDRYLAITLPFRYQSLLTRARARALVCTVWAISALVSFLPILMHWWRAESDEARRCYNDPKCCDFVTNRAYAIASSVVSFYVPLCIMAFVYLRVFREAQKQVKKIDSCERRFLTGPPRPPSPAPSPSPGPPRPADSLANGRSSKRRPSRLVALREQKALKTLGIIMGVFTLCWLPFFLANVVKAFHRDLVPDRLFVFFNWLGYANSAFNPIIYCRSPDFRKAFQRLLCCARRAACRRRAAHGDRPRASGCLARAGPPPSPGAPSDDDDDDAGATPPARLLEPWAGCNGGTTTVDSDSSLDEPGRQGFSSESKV
Method in brief: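 Non-selective beta-adrenergic radioligand binding in rat cortical membranes, 1 h incubation, filter-based scintillation read-out. Primary screen 25 uM in duplicate; hits retested in concentration-response up to 50 uM, DMSO baseline.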

[10] = target: rat Adrenergic Receptor, Alpha 2 (Adra2), Non-selective Binding, Adra2a (gene 25083) (UniProt P22909); assay: NVS_GPCR_rAdra2_NonSelective: NovaScreen (NVS) G Protein-Coupled Receptor Assay for rat Adrenergic Receptor, Alpha 2 (Adra2), Non-selective Binding (AID 2283299)
Chain of rat Adrenergic Receptor, Alpha 2 (Adra2), Non-selective Binding, Adra2a (gene 25083) (P22909 whole entry, looked up): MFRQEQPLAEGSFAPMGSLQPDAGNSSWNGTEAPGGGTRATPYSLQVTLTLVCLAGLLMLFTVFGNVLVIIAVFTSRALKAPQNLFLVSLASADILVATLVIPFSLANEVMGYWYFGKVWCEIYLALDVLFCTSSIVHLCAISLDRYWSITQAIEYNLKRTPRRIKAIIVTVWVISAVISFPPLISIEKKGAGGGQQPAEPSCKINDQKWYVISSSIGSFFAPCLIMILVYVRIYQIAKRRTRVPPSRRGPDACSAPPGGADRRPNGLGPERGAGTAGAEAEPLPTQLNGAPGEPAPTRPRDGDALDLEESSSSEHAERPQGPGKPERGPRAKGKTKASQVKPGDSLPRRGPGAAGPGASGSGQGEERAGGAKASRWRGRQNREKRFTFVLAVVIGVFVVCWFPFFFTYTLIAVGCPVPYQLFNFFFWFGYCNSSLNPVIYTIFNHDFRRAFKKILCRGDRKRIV
Method in brief: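 Rat cortical membranes, radioligand competitive displacement read by filter-based scintillation counting 1.25 hours after dosing. Primary screen in duplicate at 25 uM; actives followed up in concentration series.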

## Oc1cc(Cl)ccc1Oc1ccc(Cl)cc1Cl
[1]
  AC50: 19.9 µM (active) and 7.86 µM (active) and 15.6 µM (active)
  outcome: inactive

## CC[C@H](C)[C@H]1O[C@]2(C=C[C@@H]1C)C[C@@H]1C[C@@H](C/C=C(\C)[C@@H](O[C@H]3C[C@H](OC)[C@@H](O[C@H]4C[C@H](OC)[C@@H](O)[C@H](C)O4)[C@H](C)O3)[C@@H](C)/C=C/C=C3\CO[C@@H]4[C@H](O)C(C)=C[C@@H](C(=O)O1)[C@]34O)O2 (tested in a mixture with another compound)
[1]
  AC50: 9.27 µM (active)
[2]
  AC50: 12.4 µM (active)
[3]
  AC50: 16.4 µM (active)

## O=C(Nc1ccccc1)Nc1cnns1
[4]
  AC50: 6.99 µM (active)
[5]
  outcome: inactive

## CC(C)(C)C(O)/C(=C\c1ccc(Cl)cc1Cl)n1cncn1 (stereo not drawn)
[1]
  outcome: inactive

## CCc1ccc(C(=O)NN(C(=O)c2cc(C)cc(C)c2)C(C)(C)C)cc1
[2]
  outcome: inactive

## N#Cc1c(Cl)c(Cl)c(Cl)c(C#N)c1Cl
[4]
  outcome: inactive

## O=S(=O)(O)C(F)(F)C(F)(F)C(F)(F)C(F)(F)C(F)(F)C(F)(F)C(F)(F)C(F)(F)F
[6]
  outcome: inactive
[7]
  outcome: inactive

## O=C1c2ccccc2C(=O)N1SC(Cl)(Cl)Cl
[1]
  AC50: 6.04 µM (active)

## COC(=O)c1ccccc1S(=O)(=O)NC(=O)N(C)c1nc(C)nc(OC)n1
[8]
  outcome: inactive

## C#CCN1C(=O)COc2cc(F)c(N3C(=O)C4=C(CCCC4)C3=O)cc21
[8]
  outcome: inactive
[9]
  outcome: inactive

## Oc1ccc(Cl)cc1Cc1ccccc1
[1]
  AC50: 16.5 µM (active) [middle of 6 runs]
  outcome: inactive
[2]
  AC50: 19.8 µM (active) [middle of 4 runs]
[4]
  AC50: 17.2 µM (active) [middle of 6 runs]
[9]
  outcome: inactive

## CCC(C)(C)C(=O)OC1=C(c2ccc(Cl)cc2Cl)C(=O)OC12CCCCC2
[8]
  outcome: inactive
[2]
  outcome: inactive

## CCCN(CCOc1c(Cl)cc(Cl)cc1Cl)C(=O)n1ccnc1
[1]
  AC50: 10.5 µM (active)
[2]
  AC50: 6.71 µM (active)
[10]
  AC50: 1.85 µM (active)

## CC(C)(C)C(O)C(Oc1ccc(Cl)cc1)n1cncn1 (stereo not drawn)
[2]
  outcome: inactive
[7]
  outcome: inactive
